# Compound activity: PubChem, several laboratories
# Sampled rows, rich in hits. Any-hit rate of the full collection: about 3.6%.
# 3CLpro inhibitor: SARS-CoV 3CLpro protease inhibition. inhibition, % at 6 µM. recombinant SARS-CoV 3CLpro, quenched FRET peptide cleavage. P0C6X7. actives 0.14% (n = 290,000). AID 1706; in the data active means inhibition above about 12%
# BJeLR lethal: kills HRASV12-expressing BJeLR cells. BJeLR (HRASV12) viability, CellTiter-Glo ATP luminescence, 48 h. inhibition, % (test concentration not listed). actives 0.17% (n = 300,000); in the data active means inhibition above about 50%; inconclusive means no clear call, values can overlap the other calls
# Bead autofluor: compound fluorescence in toxin protease inhibitor counterscreen | fluorescence intensity (test concentration not listed) | compound autofluorescence counterscreen, microsphere flow cytometry; hits give high values | actives 3.1% (n = 360,000); in the data active means fluorescence intensity above about 16000; inconclusive means no clear call, values can overlap the other calls
# BoNT A protease: inhibitors of Botulinum neurotoxin A light chain protease; multiplex microsphere protease substrate cleavage, flow cytometry; inhibition, % at 10 µM; actives 0.17% (n = 360,000); AID 588499
# Anthrax LF inh2: anthrax lethal factor protease inhibition | multiplex microsphere protease cleavage assay, LF | inhibition, % at 10 µM | actives 0.12% (n = 360,000) | AID 588501
# BoNT F protease: blocks Botulinum neurotoxin F light chain protease; Multiplex microsphere protease cleavage assay, flow cytometry; inhibition, % at 10 µM; actives 0.22% (n = 360,000); in the data active means inhibition above about 35%, passing the limit was not always enough; inconclusive means no clear call, values can overlap the other calls
# Numbers stand for hits; 0 = inactive; ? = inconclusive; - = no result given. Unless noted, no stated cut-off is given here; in the data, active means inhibition above about 30%; inconclusive means no clear call, values can overlap the other calls; inactive means below that.
SMILES,3CLpro inhibitor,BJeLR lethal,Bead autofluor,BoNT A protease,Anthrax LF inh2,BoNT F protease
COc1ccc(C(=O)N2CCOC2CNC(=O)C(=O)NCc2ccccc2)cc1 (configuration not stated),-,-,0,0,0,0
CC(C)Cn1cnc2c(SCCc3ccccc3)nc(N)nc21,-,-,0,0,0,0
CCCCCCOc1ccc(N2C(=O)CC(N(CCc3ccc(S(N)(=O)=O)cc3)C(C)=O)C2=O)cc1 (configuration not stated),0,0,0,0,0,0
O=C(Nc1nc2ccccc2s1)c1cccc(S(=O)(=O)N2CCc3ccccc32)c1,0,0,0,0,0,0
NNc1nc(-c2ccccc2)cc(-c2ccccc2O)n1,0,0,22292,?,0,0
Cc1ccsc1CN1CCN(c2ccccn2)CC1,0,0,21639,0,0,0
CN(Cc1cc([N+](=O)[O-])ccc1Cl)C(=O)C[n+]1ccccc1,0,0,0,0,0,0
CCCCOc1ccc(NC(=O)C2CC=CCC2C(=O)O)cc1 (configuration not stated),0,0,0,0,0,0
CC(OC(=O)c1ccncc1)C(=O)Nc1ccc([N+](=O)[O-])cc1Cl (configuration not stated),0,0,0,0,0,0
CC1Oc2ccccc2N(CC(=O)Nc2ccc3c(c2)OCCO3)C1=O (configuration not stated),0,0,0,0,0,0
Cc1ccc(Cl)cc1N1CCN(CC(=O)Nc2ccc3[nH]c(=O)[nH]c3c2)CC1,0,0,19567,0,0,0
CSCC[C@H](NC(=O)OCc1ccccc1)C(=O)O,0,0,22450,0,0,0
CS(=O)(=O)N(CC(=O)Nc1ccccc1F)C1CCCCC1,0,0,0,0,0,0
CN(C(=S)NC(=O)Cc1ccccc1)c1ccccc1,0,0,0,0,0,0
O=C(Nc1cnccn1)c1ccncc1,0,0,24053,0,0,0
CCOc1cc(C(=O)Nc2cnccn2)cc(OCC)c1OCC,0,0,20443,0,0,0
Cc1c(C(=O)NCc2ccccn2)sc2nc(-c3ccc(F)cc3)cn12,0,0,19364,0,0,0
CC1CCCN(c2nc3c(c(=O)n(C)c(=O)n3C)n2CCSc2nc3ccccc3s2)C1 (configuration not stated),0,0,20318,0,0,0
COc1ccccc1NS(=O)(=O)c1cc([N+](=O)[O-])ccc1N/N=C/c1c(C)[nH]c2ccccc12,0,0,16725,0,0,0
CCc1ccccc1OCC(=O)Nc1ccc(N2CCCC2)cc1C,-,-,23739,0,0,0
CCn1c(SCC(=O)Nc2nc(C)c(C)s2)nnc1-c1cccnc1,0,0,17323,0,0,0
COc1ccc(N2CCC(CNC(=O)Nc3ccccc3)C2)cc1 (configuration not stated),0,0,19305,0,0,0
O=S(=O)(c1ccc(-c2nnc(SCc3ccccc3)o2)cc1)N1CCCC1,0,0,19388,?,0,0
CCC(=O)N1CCCC(C(=O)NS(=O)(=O)c2cc(C)c(Cl)cc2C)CC1 (configuration not stated),-,-,0,0,0,0
CCN(CC(=O)Nc1ccccc1C(F)(F)F)C(=O)CCOc1ccc(C)cc1,-,0,0,0,0,0
SMILES,3CLpro inhibitor,BJeLR lethal,Bead autofluor,BoNT A protease,Anthrax LF inh2,BoNT F protease
CCOC(=O)C(C(=O)N(C)Cc1ccccc1)C1CCCCC1 (configuration not stated),0,0,0,0,0,?
CCOC(=O)c1ccc(N)cc1,-,-,0,0,0,0
CC1CCN(C(=O)CSc2nnc(CN3CCOCC3)n2-c2ccccc2)CC1,0,-,21833,0,0,0
CCCc1cc(C(N)=O)c(NC(=O)c2cc(C)on2)s1,0,0,16687,?,0,0
CC(=O)N(Cc1cc2cc(C)c(C)cc2n2nnnc12)CC1COCCO1 (configuration not stated),0,0,22636,0,0,0
O=C(c1ccc(Cn2cc(Cl)cn2)cc1)N1CCN(c2ccccc2)CC1,0,0,0,0,0,0
O=C1CCC/C1=C/Nc1cccc(F)c1,0,0,-,-,-,-
CC[C@]12c3[nH]c4cc(-c5ccco5)ccc4c3CCN1C(=O)[C@@H](CC(=O)NC(C)(C)C)C[C@@H]2C(=O)N1CCN(C(=O)c2ccco2)CC1,-,-,0,0,0,0
O=C(Nc1ccc2c(c1)OCCO2)c1cccc(S(=O)(=O)N2CCOCC2)c1,0,0,23080,0,0,0
Cc1c(Cl)cccc1NC(=O)CNC(=O)CCCc1nc2ccccc2c(=O)[nH]1,-,-,0,0,0,0
CCCC(=O)Nc1c2c(nn1-c1ccc(OC)cc1)CS(=O)(=O)C2,0,0,19921,0,0,0
Cc1coc2c1c(C)cc1oc(=O)c(Cc3ccccc3)c(C)c12,0,0,24793,0,0,0
COc1cccc(NC(=O)CSCC(=O)O)c1,0,0,17067,0,0,0
COc1ccc(CNC(=O)c2nnn(-c3cccc(C(F)(F)F)c3)c2N)cc1,0,0,0,0,0,0
O=C(NCc1ccccc1)c1ccccc1OCC(=O)N1CCCCC1,0,0,22260,0,0,0
COc1ccc(S(=O)(=O)N(C)CC(=O)NCc2ccco2)cc1OC,0,0,0,0,0,0
COc1ccccc1NC(=O)COC(=O)c1[nH]c(=O)[nH]c(=O)c1N,-,-,0,0,0,0
COC(=O)C1=CN(c2cccc(C(F)(F)F)c2)C=C(C(=O)OC)C1c1ccc(O)c(OC)c1,0,0,0,0,0,0
CN1CC(c2ccc(C#N)cc2)C2(COc3ccccc3C2=O)C12C(=O)Nc1ccccc12 (configuration not stated),0,0,19424,0,0,0
O=C(NCCN1CCC(n2c(=O)[nH]c3ccccc32)CC1)c1ccc(Cl)cc1Cl,-,-,0,0,0,0
O=C(Nn1c(O)c(C=C2N=c3ccccc3=N2)sc1=S)c1ccccc1,0,0,0,108.1,77.5,65.3
Cc1nn(CC(C)C)c(=S)[nH]c1=O,0,0,23998,?,0,0
COc1cc(NC(=O)COC(=O)CSc2cc(C)ccc2C)c(C)cc1[N+](=O)[O-],0,0,0,0,0,0
CC1=NC(=O)C(N=Nc2cccc3ccccc23)N1c1ccccc1 (configuration not stated),0,-,-,-,-,-
Cc1coc2c1c(C)cc1oc(=O)c(CC(=O)NCC(=O)NCC(=O)O)c(C)c12,0,0,0,0,0,0
Cc1ccc(C)c(NC(=O)CNS(=O)(=O)c2ccccc2)c1,0,0,16924,?,0,0
Cc1nn2c(-c3ccc(Cl)cc3)nnc2s1,0,0,23339,0,0,0
Cc1oc2ccc(OC(=O)N3CCOCC3)cc2c1C(=O)OC(C)C,0,0,23451,0,0,0
